{"source": "PubChem BioAssay (NCATS)", "note": "Inconclusive results are not listed. Active and inactive are the calls of the source. Calls come from the whole dose curve; as a rule, active = well fitted inhibition curve with a large enough effect; inconclusive = small, poorly fitted or top-dose-only effect; inactive = flat fitted curve, though single readings scatter. Potency is the fitted concentration of half-maximal effect.", "data": [{"target": "Ubiquitin carboxyl-terminal hydrolase 2 (Homo sapiens) (UniProt O75604)", "sequence (O75604 whole entry, looked up)": "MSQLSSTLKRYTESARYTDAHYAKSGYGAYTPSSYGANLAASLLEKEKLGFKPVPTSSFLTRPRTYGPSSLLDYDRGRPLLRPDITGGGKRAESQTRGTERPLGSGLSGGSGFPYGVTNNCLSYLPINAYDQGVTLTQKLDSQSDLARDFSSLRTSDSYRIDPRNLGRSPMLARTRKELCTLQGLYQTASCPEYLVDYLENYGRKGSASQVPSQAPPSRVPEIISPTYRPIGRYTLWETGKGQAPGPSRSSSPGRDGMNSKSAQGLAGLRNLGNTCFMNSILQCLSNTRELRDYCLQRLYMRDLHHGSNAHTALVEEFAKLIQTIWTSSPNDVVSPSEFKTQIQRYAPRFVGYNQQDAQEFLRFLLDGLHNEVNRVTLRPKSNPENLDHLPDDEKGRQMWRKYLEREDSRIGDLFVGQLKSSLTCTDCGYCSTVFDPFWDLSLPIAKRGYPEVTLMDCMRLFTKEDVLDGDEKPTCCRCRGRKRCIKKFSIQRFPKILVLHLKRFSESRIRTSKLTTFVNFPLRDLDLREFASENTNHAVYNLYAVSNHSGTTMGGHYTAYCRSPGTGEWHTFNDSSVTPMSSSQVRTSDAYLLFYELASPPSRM", "assay": "qHTS for Inhibitors of Ubiquitin-specific Protease USP2a Using CHOP2 as the Reporter: K484 Substrate (AID 652173); note: nearly all actives have a fitted effect of over 70% in size", "conditions": "USP2 cleavage of DiUb K48 IQF substrate, fluorescence; series mostly up to 57.5 µM; activity change, negative = inhibition: at the top concentration", "text": "Homeostasis of cellular proteins is maintained through a combination of synthesis and degradation. The pathway that accounts for the majority of protein degradation is the ubiquitin-proteasomal pathway. Ubiquitin (Ub) is highly conserved in all cells and the generation of a multi-Ub chain typically targets proteins for degradation by the proteasome. However, ubiquitination is highly reversible and dynamic. Deubiquitination, the reverse process, is catalyzed through the action of enzymes referred to as isopeptidases or deubiquitinating enzymes (DUBs). This group of enzymes is collectively responsible for maintaining adequate pools of free ubiquitin and regulating the ubiquitination status of cellular proteins. The class of DUBs referred to as the ubiquitin-specific proteases (USP) family functions endoproteolytically to cleave Ub chains from a wide range of protein substrates. USP2a deubiquitinates fatty acid synthase (FASN) which has recently been identified as an emerging oncology target. To identify inhibitors of USP2a a cell-free qHTS assay was employed. Confirmed qHTS active compounds were tested in orthogonal USP2 assays utilizing a di-ubiquitin substrate labeled with a quencher on one ubiquitin and a fluorescent compound on the other, i.e. the substrate has internally quenched fluorescence or IQF (Lifesensors). In the presence of active USP2, the diubiquitin (DiUb) is cleaved and the fluorescence at 598 nm increases. This assay is run in kinetic mode. Upon inhibition of USP2, the fluorescence signal from cleaved substrate increases less over time than in the absence of an inhibitor. This assay was also used during SAR. The buffer consisted of 20 mM Tris pH 8, 2 mM beta-mercaptoethanol and 0.05% Chaps, and the assay was run in black solid-bottom Greiner plates. NIH Molecular Libraries Probe Centers Network [MLPCN] NIH Chemical Genomics Center [NCGC] MLSCN Grant: MH079852 PI Name: Benjamin Nicholson, Progenra Inc, Malvern, PA\n3 uL of 5 nM USP2 (or no enzyme) was dispensed in assay buffer was dispensed into a 1536-well plate and then compounds were added through pinning. 1 uL of 100 nM DiUb K48-4IQF subtsrate was added before fluoresence on the ViewLux in kinetic moder (Ex 525/Em 598).", "values": [{"compound": "COc1ccc(Cl)cc1C(=O)Nc1nc(-c2ccccc2)cs1", "Potency": "9.68 µM (active)"}, {"compound": "Cc1ccc(CNc2ccccc2C(=O)Nc2nc(-c3ccccc3)cs2)cc1", "Potency": "21.7 µM (active)"}, {"compound": "O=S(=O)(Nc1nc(CN2CCOCC2)nc2sc3c(c12)CCC3)c1ccc2c(c1)OCCO2", "activity change, negative = inhibition": "-17.9% (inactive)"}, {"compound": "Cc1ccc(S(=O)(=O)Nc2ccc(C(=O)Nc3nc(-c4ccc(Cl)cc4)cs3)cc2)cc1", "Potency": "3.06 µM (active)"}, {"compound": "Cc1ccc(S(=O)(=O)Nc2ccccc2C(=O)Nc2nccs2)cc1", "Potency": "24.3 µM (active)"}, {"compound": "CC1CC1C(=O)Nc1ccc([S+](=O)([O-])Nc2nccs2)cc1", "note": "(stereo not given)", "activity change, negative = inhibition": "-16.6% (inactive)"}, {"compound": "Cc1ccc(NS(=O)(=O)c2cccc(C(=O)Nc3nc(-c4ccccc4)cs3)c2)cc1", "Potency": "3.06 µM (active)"}, {"compound": "O=C(Nc1ccc(S(=O)(=O)Nc2nc(-c3ccccc3)cs2)cc1)c1ccc2ccccc2c1", "Potency": "2.43 µM (active)"}, {"compound": "COc1ccc(NS(=O)(=O)c2ccc(C)cc2)cc1C(=O)Nc1nc(-c2ccccc2)cs1", "Potency": "3.43 µM (active)"}, {"compound": "O=C(Nc1ccc([S+](=O)([O-])Nc2nccs2)cc1)c1ccccn1", "activity change, negative = inhibition": "-5.41% (inactive)"}, {"compound": "Cc1cccc2c(C(=O)O)cc(Cl)nc12", "activity change, negative = inhibition": "-8.17% (inactive)"}, {"compound": "Cc1ccc(S(=O)(=O)Nc2cc3c(cc2C(=O)Nc2nc(-c4ccccc4)cs2)OCO3)cc1", "Potency": "1.37 µM (active)"}, {"compound": "Cc1ccc(S(=O)(=O)Nc2ccc(C(=O)Nc3ncc(-c4ccccc4)s3)cc2)cc1", "Potency": "2.43 µM (active)"}, {"compound": "Cc1ccc(-c2cc(C(=O)Nc3ccc(S(=O)(=O)Nc4ccc(C#N)cc4)cc3)c3ccccc3n2)cc1C", "Potency": "3.06 µM (active)"}, {"compound": "O=C(Nc1nc(-c2ccccc2)cs1)c1cccc(NS(=O)(=O)c2nccs2)c1", "Potency": "17.2 µM (active)"}, {"compound": "Cc1ccc(S(=O)(=O)n2cc(C(=O)Nc3ccc(-c4ccccc4)cc3)c3ccccc32)cc1", "Potency": "21.7 µM (active)"}, {"compound": "CC1CCC(C(=O)Nc2ccc([S+](=O)([O-])Nc3nccs3)cc2)CC1", "note": "(stereo not given)", "activity change, negative = inhibition": "-25.9% (inactive)"}, {"compound": "Cc1ccc(S(=O)(=O)Nc2cnccc2C(=O)Nc2nc(-c3ccc(-c4ccccc4)cc3)cs2)cc1", "Potency": "2.17 µM (active)"}, {"compound": "O=C(Nc1nc(-c2ccccc2)cs1)c1ccncc1NS(=O)(=O)c1ccc(N2CCCC2=O)cc1", "Potency": "15.3 µM (active)"}, {"compound": "O=C(Nc1nc(-c2ccccc2)cs1)c1ccccc1S(=O)(=O)Nc1nccs1", "Potency": "12.2 µM (active)"}, {"compound": "Cc1ccc(S(=O)(=O)Nc2ccc(C(=O)Nc3nc(-c4ccccc4)cs3)c(Cl)c2)cc1", "Potency": "1.93 µM (active)"}, {"compound": "O=S(=O)(Nc1nccs1)c1ccc(Nc2nc(-c3ccccc3)cs2)cc1", "activity change, negative = inhibition": "-12.7% (inactive)"}, {"compound": "Cc1ccc(S(=O)(=O)NCCC(=O)Nc2nc(-c3ccccc3)cs2)cc1", "Potency": "19.3 µM (active)"}, {"compound": "O=C1CC(c2ccccc2)Cc2[nH]c(=O)c(-c3nc(-c4ccc(F)cc4)cs3)cc21", "note": "(stereo not given)", "Potency": "17.2 µM (active)"}, {"compound": "O=C(Nc1ccc(S(=O)(=O)Nc2nccs2)cc1)c1cccc2ccccc12", "Potency": "24.3 µM (active)"}, {"compound": "O=c1[nH]c(CCl)nc2sc3c(c12)CCC3", "activity change, negative = inhibition": "-27% (inactive)"}, {"compound": "Cc1ccc(C(=O)[C@H]2CC[C@@H](C(=O)Nc3ccc(S(=O)(=O)Nc4nccs4)cc3)C2)cc1C", "Potency": "3.85 µM (active)"}, {"compound": "CC(C)C1CCC(C(=O)Nc2ccc(S(=O)(=O)Nc3nccs3)cc2)CC1", "note": "(stereo not given)", "Potency": "10.9 µM (active)"}, {"compound": "Cc1ccc(S(=O)(=O)Nc2ccccc2CNc2nc(-c3ccccc3)cs2)cc1", "Potency": "6.11 µM (active)"}, {"compound": "Cc1ccc(-c2cc(C(=O)Nc3ccc(-c4noc(=O)[nH]4)cc3)c3ccccc3n2)cc1C", "Potency": "4.32 µM (active)"}, {"compound": "Cc1ccc(S(=O)(=O)Nc2cc(F)c(F)cc2C(=O)Nc2nc(-c3ccccc3)cs2)cc1", "Potency": "0.863 µM (active)"}, {"compound": "COc1cc(NS(=O)(=O)c2ccc(C)cc2)cc(C(=O)Nc2nc(-c3ccccc3)cs2)c1", "Potency": "2.43 µM (active)"}, {"compound": "COc1cccc(NS(=O)(=O)c2ccc(C)cc2)c1C(=O)Nc1nc(-c2ccccc2)cs1", "Potency": "4.32 µM (active)"}, {"compound": "O=C(Cc1ccc2ccccc2c1)Nc1ccc(S(=O)(=O)Nc2nccs2)cc1", "Potency": "12.2 µM (active)"}, {"compound": "CCCCc1ccc(C(=O)Nc2ccc(S(=O)(=O)Nc3nccs3)cc2)cc1", "Potency": "10.9 µM (active)"}, {"compound": "O=c1[nH]c(CN2CCOCC2)nc2sc3c(c12)CCCC3", "activity change, negative = inhibition": "-5.01% (inactive)"}, {"compound": "Cc1ccc(S(=O)(=O)Nc2cccc(C(=O)Nc3nc(-c4ccccc4)cs3)c2)cc1", "Potency": "3.43 µM (active)"}, {"compound": "Cc1ccc(-c2cc(C(=O)Nc3ccccc3)c3ccccc3n2)cc1C", "Potency": "24.3 µM (active)"}, {"compound": "O=C(Cc1nc2ccc(Cl)cc2[nH]1)Nc1ccc(S(=O)(=O)Nc2nccs2)cc1", "Potency": "30.6 µM (active)"}, {"compound": "Cc1ccc(-c2cc(C(=O)N3CC[S+](=O)([O-])CC3)c3ccccc3n2)cc1C", "activity change, negative = inhibition": "-24.7% (inactive)"}]}]}
